From the supplement of paper PMC6992640
± gives the standard deviation of the averaged measurements.

Tests used:
Experiment in all cases: cell viability (% of vehicle); higher = less cytotoxic
Conditions in all cases: 10 µM; 72 h
HCI01 = system: HCI01 (cells of a triple-negative basal-like breast cancer xenograft)
HCI03 = system: HCI03 (cells of an ER-positive luminal breast cancer xenograft)
HCI09 = system: HCI09 (cells of a triple-negative luminal androgen receptor type breast cancer xenograft)
HCI11 = system: HCI11 (cells of an ER-positive luminal breast cancer xenograft)
HCI13 = system: HCI13 (cells of an ER-positive luminal breast cancer xenograft)
HCI16 = system: HCI16 (cells of a triple-negative basal-like breast cancer xenograft)
UCD52 = system: UCD52 (cells of a triple-negative basal-like breast cancer xenograft)
WHIM2 = system: WHIM2 (cells of a triple-negative basal-like breast cancer xenograft)
WHIM30 = system: WHIM30 (cells of a triple-negative basal-like breast cancer xenograft)
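Further: PDX cells carrying CMV promoter-driven luciferase, viability read as total photon flux per second by IVIS imaging following D-luciferin, vehicle control 0.1% DMSO.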

Compound | cell viability (HCI01) | cell viability (HCI03) | cell viability (HCI09) | cell viability (HCI11) | cell viability (HCI13) | cell viability (HCI16) | cell viability (UCD52) | cell viability (WHIM2) | cell viability (WHIM30)
CC(NC(=O)Cc1cc(F)cc(F)c1)C(=O)NC(C(=O)OC(C)(C)C)c1ccccc1 (stereo not drawn) | 111 ± 14 | 115 | 64.1 ± 6.3 | 104 | 116 ± 9.7 | 130 | 60.1 ± 2.1 | 74.18 ± 0.26 | 123 ± 25
Cl.Cl.O=C(O)COCCN1CCN(C(c2ccccc2)c2ccc(Cl)cc2)CC1 (stereo not drawn) [Cetirizine DiHCl] | 111 ± 5.7 | 118 | 98.4 ± 0.98 | 103 | 147 ± 6.2 | 116 | 78.6 ± 6.7 | 90.1 ± 1.9 | 109 ± 7.9
CCC(C)C(=O)OC1CCC=C2C=CC(C)C(CCC3CC(O)CC(=O)O3)C21 (stereo not drawn) [Mevastatin] | 129 ± 20 | 119 | 87.8 ± 22 | 120 | 92.7 ± 24 | 132 | 54.2 ± 10 | 86.8 ± 15 | 136 ± 4.6
Cc1ccccc1N1C(=O)c2cc(S(N)(=O)=O)c(Cl)cc2NC1C (stereo not drawn) [Metolazone] | 121 ± 18 | 129 | 98.5 ± 8.3 | 57.9 | 132 ± 16 | 198 | 107 ± 1.9 | 103 ± 6.2 | 127 ± 13
COc1ccccc1N1CCN(CCCNc2cc(=O)n(C)c(=O)n2C)CC1.Cl [Urapidil HCl] | 96.7 ± 8.1 | 125 | 89.54 ± 0.6 | 80.2 | 93.3 ± 1.2 | 105 | 97.6 ± 7.3 | 98.8 ± 5.4 | 111 ± 3.3
Cl.O=C1Cc2cc(CCN3CCN(c4nsc5ccccc45)CC3)c(Cl)cc2N1 [Ziprasidone HCl] | 45.7 ± 12 | 78.6 | 33.8 ± 21 | 57.8 | 45.9 ± 5.8 | 46.5 | 130 ± 9.5 | 38.1 ± 5.7 | 123 ± 11
CC(Cc1ccc(O)c(O)c1)(NN)C(=O)O (stereo not drawn) [Carbidopa] | 116 ± 20 | 122 | 121 ± 20 | 79.8 | 119 ± 14 | 149 | 124 ± 9.1 | 81.6 ± 11 | 126 ± 6.2
Cl.NC(N)=NC(N)=NCCc1ccccc1 [Phenformin HCl] | 117 ± 7.8 | 114 | 53.2 ± 5.3 | 110 | 58.8 ± 5.4 | 94.6 | 78.7 ± 3.6 | 95.4 ± 15 | 90.3 ± 11
Cc1ccc(Cl)c(Nc2ccccc2C(=O)[O-])c1Cl.[Na+] [Meclofenamate Sodium] | 111 ± 10 | 158 | 100 ± 5.1 | 103 | 122 ± 5 | 121 | 92.1 ± 4.6 | 97.8 ± 9.9 | 144 ± 2.2
CN(C)CCC=C1c2ccccc2Sc2ccc(Cl)cc21 [Chlorprothixene] | 85.8 ± 14 | 87.1 | 71.9 ± 13 | 93.9 | 105 ± 2.6 | 83.8 | 54.4 ± 2.5 | 49.9 ± 20 | 124 ± 13
Nc1nc(N)c2nc(-c3ccccc3)c(N)nc2n1 [Triamterene] | 105 ± 25 | 148 | 116 ± 17 | 109 | 120 ± 12 | 138 | 123 ± 28 | 94.5 ± 15 | 122 ± 17
CC(C(=O)[O-])c1cccc(Oc2ccccc2)c1.CC(C(=O)[O-])c1cccc(Oc2ccccc2)c1.[Ca+2] (stereo not drawn) [Fenoprofen Calcium] | 112 ± 34 | 100 | 101 ± 7.6 | 94.3 | 121 ± 16 | 105 | 83 ± 3.5 | 98.7 ± 7.4 | 169 ± 11
CC(=O)N(CC(O)CO)c1c(I)c(C(=O)NCC(O)CO)c(I)c(C(=O)NCC(O)CO)c1I (stereo not drawn) [Iohexol] | 117 ± 33 | 116 | 96.5 ± 2.9 | 83.2 | 133 ± 9.7 | 122 | 101 ± 6.7 | 99.2 ± 2.7 | 95.9 ± 8.9
CCN(CC)C(=S)SSC(=S)N(CC)CC [Disulfiram] | 140 ± 49 | 75.8 | 71.6 ± 4.1 | 66.5 | 90 ± 5.2 | 92.3 | 82.3 ± 8.8 | 102 ± 8 | 115 ± 14
CC(=O)SCC(Cc1ccccc1)C(=O)NCC(=O)OCc1ccccc1 (stereo not drawn) [Racecadotril] | 106 ± 19 | 111 | 92.8 ± 9.8 | 93.3 | 114 ± 8.9 | 104 | 65.6 ± 16 | 92.8 ± 1.4 | 79.3 ± 9
CC[C@H](C)[C@@H]1NC(=O)[C@H](Cc2ccc(O)cc2)NC(=O)[C@@H](N)CSSC[C@@H](C(=O)N2CCC[C@H]2C(=O)N[C@@H](CC(C)C)C(=O)NCC(N)=O)NC(=O)[C@H](CC(N)=O)NC(=O)[C@H](CCC(N)=O)NC1=O [Oxytocin] | 116 ± 13 | 110 | 99.7 ± 2.2 | 69.2 | 134 ± 41 | 128 | 115 ± 1.7 | 126 ± 1.9 | 134 ± 8.1
O=C([O-])CCCc1ccccc1.[Na+] [Sodium Phenylbutyrate] | 122 ± 6.5 | 135 | 101 ± 19 | 117 | 124 ± 8.9 | 127 | 103 ± 16 | 103.7 ± 0.73 | 162 ± 27
Cc1ccc(F)c(NC(=O)Nc2ccc(-c3cccc4[nH]nc(N)c34)cc2)c1 [Linifanib (ABT-869)] | 117 ± 45 | 165 | 54.2 ± 0.96 | 68.7 | 72 ± 2.6 | 120 | 92.18 ± 0.33 | 160 ± 47 | 139 ± 45
S=C(NCc1ccc2c(c1)OCO2)N1CCN(c2ncnc3c2oc2ccccc23)CC1 [Amuvatinib (MP-470, HPK 56)] | 107 ± 48 | 120 | 40 ± 18 | 81.7 | 82 ± 9.2 | 84.3 | 73 ± 1.1 | 149 ± 3.3 | 75.2 ± 9.7
Cc1cccc(C)c1OCC(C)N.Cl (stereo not drawn) [Mexiletine HCl] | 127 ± 27 | 110 | 120 ± 46 | 123 | 122 ± 26 | 188 | 120 ± 7 | 129 ± 14 | 147 ± 1.7
CC(C)(C)c1cc(C(C)(C)C)c(NC(=O)c2c[nH]c3ccccc3c2=O)cc1O [Ivacaftor (VX-770)] | 41.4 ± 24 | 83.8 | 18.7 ± 3.1 | 139 | 29.5 ± 4.1 | 121 | 97.2 ± 20 | 34.4 ± 0.58 | 200 ± 19

Compound | cell viability (HCI01) | cell viability (HCI03) | cell viability (HCI09) | cell viability (HCI11) | cell viability (HCI13) | cell viability (HCI16) | cell viability (UCD52) | cell viability (WHIM2) | cell viability (WHIM30)
CCCCNC(=O)NS(=O)(=O)c1ccc(C)cc1 [Tolbutamide] | 80.9 ± 42 | 118 | 91.4 ± 5.3 | 83.6 | 88.9 ± 3.6 | 101 | 96.6 ± 5.1 | 105 ± 25 | 101 ± 8.5
COc1ccc(-c2ccc3cc(C(=O)O)ccc3c2)cc1C12CC3CC(CC(C3)C1)C2 [Adapalene] | 119 ± 6.1 | 81.4 | 92.2 ± 40 | 95.5 | 139 ± 23 | 82.7 | 179 ± 28 | 83.8 ± 12 | 114 ± 18
CC(C)(C)NCC(O)COc1nsnc1N1CCOCC1.O=C(O)C=CC(=O)O (stereo not drawn) [Timolol Maleate] | 115.9 ± 0.17 | 116 | 106 ± 5.1 | 107 | 89.5 ± 12 | 120 | 96.4 ± 1.9 | 93.1 ± 15 | 112 ± 6.8
COC1C(O)CC(=O)OC(C)CC=CC=CC(OC2CCC(N(C)C)C(C)O2)C(C)CC(CC=O)C1OC1OC(C)C(OC2CC(C)(O)C(O)C(C)O2)C(N(C)C)C1O (stereo not drawn) [Spiramycin] | 133 ± 7.7 | 125 | 110 ± 12 | 116 | 78.9 ± 20 | 138 | 94.4 ± 1.5 | 149 ± 30 | 123 ± 5.8
N=C(N)c1ccc(OCCCCCOc2ccc(C(=N)N)cc2)cc1.O=S(=O)(O)CCO.O=S(=O)(O)CCO [Pentamidine isethionate] | 98.1 ± 3.2 | 104 | 27.495 ± 0.0084 | 74.7 | 180 ± 61 | 87.7 | 91.2 ± 2.3 | 85.2 ± 19 | 113 ± 7.6
CCCC1CC(C(=O)NC(C(C)Cl)C2OC(SC)C(O)C(O)C2O)N(C)C1 (stereo not drawn) [Clindamycin] | 142 ± 42 | 124 | 83 ± 23 | 106 | 76.4 ± 12 | 122 | 96.8 ± 12 | 117 ± 13 | 116 ± 7.1
CNCC(O)c1cccc(O)c1.Cl (stereo not drawn) [Phenylephrine HCl] | 110 ± 2.1 | 126 | 103 ± 22 | 105 | 78 ± 4.8 | 97.2 | 87.5 ± 4.1 | 86.1 ± 7.8 | 109 ± 7.6
CN1CCN(C2=c3ccccc3=Nc3ccc(Cl)cc3N2)CC1 [Clozapine] | 95.4 ± 14 | 130 | 101 ± 11 | 87.2 | 106 ± 1.6 | 123 | 83.6 ± 11 | 85.298 ± 0.078 | 122 ± 15
CNC(C)C1CCC(N)C(OC2C(N)CC(N)C(OC3OCC(C)(O)C(NC)C3O)C2O)O1.O=S(=O)(O)O (stereo not drawn) [Gentamycin Sulfate] | 119 ± 8.9 | 90.7 | 100 ± 26 | 101 | 94.4 ± 9.3 | 97 | 94.8 ± 20 | 72.4 ± 2 | 116 ± 21
N#CC1CCCN1C(=O)CNC12CC3CC(CC(O)(C3)C1)C2 (stereo not drawn) [Vildagliptin (LAF-237)] | 118.9 ± 0.29 | 125 | 88.7 ± 16 | 126 | 96.1 ± 17 | 114 | 121 ± 12 | 112 ± 1.5 | 141 ± 20
CNS(=O)(=O)Cc1ccc2[nH]cc(CCN(C)C)c2c1 [Sumatriptan] | 92.7 ± 1.9 | 119 | 84 ± 7.2 | 90.7 | 126 ± 3.5 | 110 | 98 ± 7.2 | 95.6 ± 19 | 110 ± 19
CCN(CCO)CCCOc1ccc2c(Nc3cc(CC(=O)Nc4cccc(F)c4)[nH]n3)ncnc2c1 [Barasertib (AZD1152-HQPA)] | 136 ± 22 | 118 | 79.2 ± 6.8 | 91.5 | 97.3 ± 5.7 | 143 | 107 ± 20 | 89.4 ± 4 | 131 ± 0.53
COCCOC(=O)C1=C(C)NC(C)=C(C(=O)OC(C)C)C1c1cccc([N+](=O)[O-])c1 (stereo not drawn) [Nimodipine] | 136 ± 0.51 | 107 | 128 ± 25 | 115 | 87.6 ± 5.7 | 121 | 114 ± 5.1 | 132 ± 7.9 | 157 ± 28
O=C(O)CCC(=O)O.O=C(OC1CN2CCC1CC2)N1CCc2ccccc2C1c1ccccc1 (stereo not drawn) [Solifenacin succinate] | 90.4 ± 10 | 107 | 91.8 ± 7 | 86.9 | 118 ± 9.5 | 104 | 57.36 ± 0.49 | 76.8 ± 2.9 | 87.6 ± 3.7
CC1=NS(=O)(=O)c2cc(Cl)ccc2N1 [Diazoxide] | 92.6 ± 9.1 | 151 | 86.4 ± 17 | 98.1 | 99.6 ± 11 | 102 | 104 ± 2.7 | 95.9 ± 3.5 | 117 ± 3.8
CCCc1cc(C(N)=S)ccn1 [Protionamide] | 90.1 ± 32 | 117 | 97.5 ± 3 | 89.2 | 117 ± 10 | 112 | 100.1 ± 0.95 | 84 ± 27 | 112 ± 7.7
CS(=O)(=O)O.CS(=O)(=O)O.N=C(N)c1ccc2cc(OC(=O)c3ccc(N=C(N)N)cc3)ccc2c1 [Nafamostat Mesylate(FUT-175)] | 110 ± 13 | 82 | 43.9 ± 4.1 | 82.1 | 95.5 ± 20 | 98.4 | 106 ± 13 | 100 ± 34 | 105 ± 13
Cl.NNc1nncc2ccccc12 [Hydralazine HCl] | 142 ± 22 | 131 | 113 ± 9.5 | 79.8 | 121 ± 7.1 | 180 | 162 ± 3.2 | 148 ± 5.5 | 151 ± 11
CN(C)c1nc(N(C)C)nc(N(C)C)n1 [Altretamine] | 94.8 ± 11 | 96.7 | 89.6 ± 2.6 | 96.8 | 77.9 ± 3.4 | 108 | 78 ± 4.9 | 115 ± 5.7 | 109.4 ± 0.74
CCOc1ccc(NC(C)=O)cc1 [Phenacetin] | 139 ± 6 | 136 | 96.9 ± 17 | 96.7 | 102 ± 3.9 | 122 | 82 ± 12 | 98.7 ± 10 | 94.4 ± 11
CCNC(=O)CCCC=CCC1C(O)CC(O)C1C=CC(O)CCc1ccccc1 (stereo not drawn) [Bimatoprost] | 80.9 ± 64 | 154 | 91.9 ± 22 | 97.5 | 118 ± 6.7 | 144 | 86.2 ± 4.6 | 98.4 ± 23 | 148 ± 9.5
